From PubChem BioAssay come the findings set out here.

The test deals with NADPH oxidase 5 (Homo sapiens) (UniProt Q96PH1). The test can be described thus: compounds shifting NOX5 Amplex Red fluorescence – cell-based, HEK293-NOX5, NOX inhibitor project, primary screen (AID 1161). Particulars: HEK293-NOX5, ionomycin, 45 min, higher = more signal.
Chain of NADPH oxidase 5 (Homo sapiens) (Q96PH1 whole entry, looked up): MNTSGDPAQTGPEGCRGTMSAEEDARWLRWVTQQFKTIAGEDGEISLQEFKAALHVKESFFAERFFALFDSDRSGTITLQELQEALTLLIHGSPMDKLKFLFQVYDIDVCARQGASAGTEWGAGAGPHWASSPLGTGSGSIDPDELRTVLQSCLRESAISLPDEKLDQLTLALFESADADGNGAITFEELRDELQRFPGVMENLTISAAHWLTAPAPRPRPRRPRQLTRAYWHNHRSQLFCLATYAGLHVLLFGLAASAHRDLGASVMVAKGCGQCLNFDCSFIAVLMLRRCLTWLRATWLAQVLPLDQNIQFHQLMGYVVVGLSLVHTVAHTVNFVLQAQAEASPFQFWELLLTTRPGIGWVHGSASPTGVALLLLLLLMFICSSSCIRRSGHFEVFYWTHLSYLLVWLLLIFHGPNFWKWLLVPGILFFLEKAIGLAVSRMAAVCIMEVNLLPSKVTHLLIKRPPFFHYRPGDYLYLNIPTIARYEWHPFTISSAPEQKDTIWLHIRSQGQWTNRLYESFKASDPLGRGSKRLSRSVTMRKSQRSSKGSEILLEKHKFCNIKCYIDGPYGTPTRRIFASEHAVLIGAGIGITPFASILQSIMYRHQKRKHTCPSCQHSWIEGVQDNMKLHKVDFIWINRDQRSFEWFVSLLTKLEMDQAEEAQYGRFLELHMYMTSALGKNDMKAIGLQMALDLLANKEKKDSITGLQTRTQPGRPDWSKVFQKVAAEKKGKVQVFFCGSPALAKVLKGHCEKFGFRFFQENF
In the case of `CO[C@@H]1COC(=O)[C@H](C)NC(=O)[C@@H](C)COC(=O)CCC[C@H]1C`, the z-score is -1.15.
Turning to `CC(C)c1ccc(NN2C(C(O)c3ccc4c(c3)OCO4)C=CC3C(=O)N(c4ccccc4)C(=O)C32)cc1` (configuration not stated), the z-score was -0.752.
Then `CCOC(=O)[C@H](Cc1ccccc1)NC(=O)CCC1CC(OC(=O)NCc2ccc3c(c2)OCO3)CC2(CCCC(COC(=O)NCc3ccccc3)O2)O1` (some centres not stated), with 0.562; and `CC(C)(C)OC(=O)CC[C@]1(C(=O)NCc2ccccc2)N=C(c2ccc(OCCCO)cc2)O[C@H]1c1ccccc1`, with -1.81; and `Cc1ccc(C2CC=C(C(=O)O)CN2S(=O)(=O)c2ccc(C)cc2)cc1` (configuration not stated), with 0.321.
`CC[C@@H](c1ccccc1)n1c(=O)n2n(c1=O)[C@H]1[C@H](O)[C@@H]3O[C@@H]3C(=NOCC=C(C)CCC=C(C)C)[C@H]1CC2`: the z-score is -1.35.
Then `CC(CCC(=O)OC[C@H]1O[C@H](C#Cc2ccccc2)C=C[C@@H]1Oc1ccc(C)cc1)=NOC[C@@H](O)COCc1ccco1`, with -0.37.
